Assay outcomes as filed in PubChem BioAssay.
eIF4H FP inh – inhibitors of RNA binding by human eIF4H | Q15056 | eIF4H fluorescence polarization binding assay | inhibition, % at 35 µM | 290,000 tested, 0.94% active;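 further: calls also rest on retests at 20 µM and on dose response follow-up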
PHOSPHO1 inh – inhibitors of human PHOSPHO1 phosphatase. 290,000 tested, 1.1% active. Q8TCT1. recombinant PHOSPHO1, absorbance phosphatase assay. inhibition, % at 13.3 µM. AID 1565; in the data active means inhibition above about 60%
Target sequence (Q8TCT1 whole entry, looked up): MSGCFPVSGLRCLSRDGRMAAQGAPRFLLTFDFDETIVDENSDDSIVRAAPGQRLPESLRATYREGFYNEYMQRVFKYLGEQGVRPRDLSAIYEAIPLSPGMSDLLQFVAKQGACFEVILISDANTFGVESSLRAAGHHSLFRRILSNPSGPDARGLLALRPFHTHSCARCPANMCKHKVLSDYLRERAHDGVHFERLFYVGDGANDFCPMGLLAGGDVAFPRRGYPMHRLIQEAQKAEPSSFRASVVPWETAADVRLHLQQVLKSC
APOBEC3A inh – inhibitors of human APOBEC3A DNA deaminase | P31941 | recombinant A3A, FAM/TAMRA ssDNA deamination fluorescence | inhibition, % at 20 µM | 330,000 tested, 0.41% active;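 active means at least 40% inhibition at 20 µM here, with at most 30% in a related deaminase screen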;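 further: plate controls were A3A with DMSO for no effect and wells lacking A3A enzyme for full effect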
PABP polyA inh – PABP-poly(A) binding inhibition. PABP-poly(A) RNA binding, fluorescence polarization. calls only at 35 µM. 290,000 tested, 1% active. AID 2014;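 further: calls also rest on retests at 20 µM and on dose response follow-up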
MLLE-PAM2 inh – inhibitors of microRNA-mediated deadenylation, human PABP1 MLLE binding; P11940; GST-MLLE / FITC-PAM2 fluorescence polarization; inhibition, % at 20 µM; 360,000 tested, 0.36% active; AID 588489; in the data active means inhibition above about 35%, passing the limit was not always enough;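 further: plate controls were DMSO wells with GST-MLLE for no effect and wells lacking GST-MLLE protein for full effect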
A3G deaminase – APOBEC3G (human) deaminase inhibition. 330,000 tested, 0.28% active. AID 493012. inhibition, % at 20 µM. recombinant A3G, ssDNA deamination FAM/TAMRA fluorescence;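 active means inhibition of at least 40% at 20 µM, with no more than 30% in the related APOBEC3A deaminase screen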;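 further: plate controls were DMSO wells with A3G for no effect and wells lacking A3G enzyme for full effect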
APOBEC3A confirm – APOBEC3A (human) deaminase inhibition, confirmed | recombinant A3A, ssDNA deaminase UDG fluorescence assay | shares compounds with APOBEC3A inh | inhibition, % at 20 µM | 1,400 tested, 63% active;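 active means inhibition reaching a set limit, 80% of the first screen's cutoff, at 20 µM in any replicate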;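 further: plate controls were DMSO wells with A3A for no effect and wells lacking A3A enzyme for full effect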
UDG ctr A3A – UDG inhibition in APOBEC3A counter-screen. inhibition, % at 20 µM. shares compounds with APOBEC3A inh. UDG counterscreen, FAM/TAMRA uracil oligo fluorescence. AID 504714. 1,000 tested, under 10 active
Starred values were filed as active, the others as inactive; i = inactive; ? = inconclusive; . = no result shown; + = active, no number. In the library only some 2.6% were active in any assay of this set; here they are far more common. Unless noted, how the calls were made is not given here.

SMILES	eIF4H FP inh	PHOSPHO1 inh	APOBEC3A inh	PABP polyA inh	MLLE-PAM2 inh	A3G deaminase	APOBEC3A confirm	UDG ctr A3A
COc1ccc(CNC(=O)C2CCN(S(=O)(=O)c3cccc(C(F)(F)F)c3)CC2)cc1	.	.	-4	.	2	-10	.	.
O=C1NC2=C(C(=O)CCC2)C(c2ccccc2Cl)N1 (stereo not given)	-2	7	0	i	-3	-6	.	.
CSCCC(NC(=O)c1cc(S(=O)(=O)N2CCOCC2)ccc1C)c1nc2ccccc2[nH]1 (stereo not given)	.	.	.	.	-12	.	.	.
COc1ccc(OCc2nn[nH]n2)cc1	-10	14	56*	i	-61	-1	19	2
C/C=C/Cn1c(SCc2ccc(C)cc2)nc2c1c(=O)[nH]c(=O)n2C	-3	30	-5	i	25	-7	.	.
O=C(NCCc1ccccc1)c1cc2ncc(Br)cn2n1	40	10	76*	i	-2	-3	44*	4
CC(CC(=O)Nc1cccc(S(=O)(=O)N2CCCCC2)c1)c1ccccc1 (stereo not given)	.	.	40*	.	-60	11	23	.
Cc1ccccc1-c1noc(CCC(=O)NCC2CCCO2)n1 (stereo not given)	0	38	44*	i	-102	11	3	.
O=C(CSCc1nc2scc(-c3cccs3)c2c(=O)[nH]1)Nc1ccccn1	0	18	0	i	-19	-11	.	.
CCOC(=O)c1cc(C#N)c(SCC(N)=O)[nH]c1=O	48	13	-2	i	-8	-5	.	.
O=C(COc1ccc(Br)cc1Br)NN1C(=O)c2ccccc2C1=O	.	.	55*	.	6	-9	11*	8
N#Cc1ccsc1NC(=O)CN1CCN(c2ccccc2)CC1	-3	-3	-3	i	0	-7	.	.
COc1cc(NC(=O)c2ccc3c(SCC(=O)O)c4c(nc3c2)CCCC4)cc(OC)c1OC	-8	28	0	i	-7	-5	.	.
CCN(CC)CCOc1ccc2c(c1)C(=NO)c1cc(OCCN(CC)CC)ccc1-2	-14	-4	47*	i	-7	26	37*	-1
O=Cc1ccc(-c2cccs2)s1	.	.	.	.	-5	.	.	.
CCc1nc(-c2ccc(C)nc2OC)no1	-4	1	67*	i	-111	19	62*	1
COc1ccccc1N=Nc1[nH]c2ccc(C)cc2c1O	-2	-15	66*	i	-108	6	53*	0
O=C(Nc1ccc(S(=O)(=O)N2CCCC2)cc1)C1CCN(S(=O)(=O)c2ccc(F)cc2)CC1	.	.	3	.	-10	-8	.	.
Cn1c(/C=C/c2ccc(Cl)cc2)nc2ccccc2c1=O	1	39	-6	i	3	0	.	.
CCCOc1ccc(/C=c2\sc3nc(-c4ccco4)nn3c2=O)cc1OCC	52	36	74*	i	24	21	30*	-3
Cn1c(=O)n(C)c2cc(C(=O)O)ccc21	-2	-14	60*	i	1	-3	-61	2
C[n+]1cccc(C(=O)NNC(=O)C23CC4CC(CC(C4)C2)C3)c1	-6	-19	82*	i	-112	21	69*	-3
O=C1CC(=O)OC(c2ccc([N+](=O)[O-])cc2)O1	.	.	.	.	19	.	.	.
CCNC(=O)COC(=O)c1cc(-c2ccco2)nc2ccccc12	89*	33	53*	+	-9	25	34*	-1
CC(=O)/C(C[N+]1(C)CCCCC1)=N\O	-1	52	41*	i	-125	21	82*	5
SMILES	eIF4H FP inh	PHOSPHO1 inh	APOBEC3A inh	PABP polyA inh	MLLE-PAM2 inh	A3G deaminase	APOBEC3A confirm	UDG ctr A3A
CCSc1ccc2cc(OC)ccc2[n+]1CC	4	27	78*	i	-125	28	70*	-3
CN(C)c1ccc(NC(=O)Nc2nc(C(N)C3CCCCC3)cs2)cc1 (stereo not given)	.	.	.	.	-3	.	.	.
O=C(Oc1ccccc1)n1c(=S)oc2ccccc21	0	19	0	i	-59	3	.	.
CCOC(=O)c1ccc2c(c1)n(CC)c(/C=C/N(C)c1ccccc1)[n+]2CC	-4	-27	57*	i	-119	17	79*	3
Cc1ccc(/C=C2\SC(N)=NC2=O)s1	6	-5	56*	i	3	-2	-2	-2
Cn1cccc/c1=N\c1cccc[n+]1C	.	15	49*	.	-112	24	65*	-1
CSCCC(NC(=O)c1cccc(S(=O)(=O)N2CCN(C(C)=O)CC2)c1)c1nc2ccccc2[nH]1 (stereo not given)	.	.	.	.	0	.	.	.
CCN(CC(=O)Nc1ccc(OC)cc1)C(=O)c1cc(-c2cccs2)nn1-c1ccccc1	.	.	78*	.	-14	-11	1	5
Cc1[nH]c2ccccc2c1C(O)c1ccncc1 (stereo not given)	13	4	4	i	6	-3	.	.
C=CCN=C1N[C@@H](c2cccc(C(F)(F)F)c2)C(C(=O)OC)=C(C)N1CC	.	-2	50*	.	-110	7	71*	-2
Clc1ccc(C2Nc3cccc4cccc(c34)N2)c(Cl)c1	.	.	.	.	29	.	.	.
CC(=O)[C@]1(O)Cc2c(O)c3c(c(O)c2[C@@H](O[C@H]2C[C@H](N)[C@H](O)[C@H](C)O2)C1)C(=O)c1ccccc1C3=O	.	.	41*	.	.	20	46*	-2
CCCCCCCn1c2c(c(=N)c3ccccc31)CCC2	-4	-43	74*	+	-99	21	78*	-2
O=[N+]([O-])c1c(Nc2cccc(O)c2)cc(Cl)c2nonc12	-5	30	-2	i	33	-8	.	.
Cc1ccc(C(O)c2ncc(-c3ccc(F)cc3)[nH]2)c(C)c1 (stereo not given)	.	.	.	.	-1	.	.	.
COc1ccc(-c2nnc3sc(C4CCCCC4)nn23)cc1OC	-10	14	49*	i	15	16	30	.
Nc1c(/C=C2/C=CC(=O)C(O)=C2)c(=O)nc2sc(CC(=O)N3CCOCC3)nn12	.	.	.	.	-40	.	.	.
CCC[n+]1c2ccccc2cc2ccccc21	0	14	47*	+	-79	12	42*	-2
CCN1CCN(S(=O)(=O)c2ccc(Cl)c(C(=O)N(C)C(c3ccccc3)c3ccccc3)c2)CC1	.	.	57*	.	-118	17	64*	-2
Cn1c(N2CCN(C(c3ccccc3)c3ccccc3)CC2)nc2c1c(=O)[nH]c(=O)n2C	6	46	-5	i	-13	-9	.	.
